Our source for the outcome values is PubChem BioAssay (EPA / NIEHS).

Results filed as inconclusive are left out. The source made the active and inactive calls. The calls were made as follows: active = hit-call score of the fitted dose curve at least 0.9, where 1 is the maximum; inconclusive = response in the unintended direction; inactive = score below 0.9.

Read-out in the test: ABC Transporter (ABCB11), ABCB11 (gene 8647)
Put plainly: CLD_ABCB11_6hr: CellzDirect (CLD) Gene Expression Assay for ABC Transporter (ABCB11) at 6 hours (AID 2283675).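 Also: hits raise ABCB11 mRNA level so AC50 marks induction.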 The method, then: CLD_6hr is a cell-based, multiplexed-readout assay that uses hepatocyte, a human liver primary cell, with measurements taken at 6 hours after chemical dosing in a 96-well plate.CLD_ABCB11_6hr is one of 16 assay component(s) measured or calculated from the CLD_6hr assay. It is designed to make measurements of mRNA induction, a form of inducible reporter, as detected with chemiluminescence signals by Quantitative Nuclease Protection Assay (qNPA) technology.Data from the assay component CLD_ABCB11_6hr was analyzed at the endpoint, CLD_ABCB11_6hr, in the positive analysis fitting direction relative to DMSO as the negative control and baseline of activity. Using a type of inducible reporter, gain-of-signal activity can be used to understand changes in the reporter gene as they relate to the gene ABCB11. Furthermore, this assay endpoint can be referred to as a primary readout. To generalize the intended target to other relatable targets, this assay endpoint is annotated to the transporter intended target family, where subfamily is ABC transporter.
Human hepatocyte cultures were treated daily for two consecutive days with fresh dosing solutions containing appropriate concentrations of the 320 ToxCast chemicals (chemical identities were blinded to CellzDirect and other ToxCast collaborators), vehicle control (0.2% DMSO), and positive control inducers as summarized in Table 1. Due to the large number of treatment groups and chemicals examined, the ToxCast chemicals were divided into two groups (spanning two independent cultures of hepatocytes from separate donor preparations (Hu778: ToxCast plates 1 and 2; Hu776: ToxCast plates 3 and 4). Each preparation of human hepatocyte cultures was treated with respective vehicle control, medium only control, set of six positive controls/reference chemicals for the five hepatic receptor pathways, and a subset of eight of the ToxCast chemicals (indoxacarb, pyrithiobac-sodium, norflurazon, cyhalofop-butyl, methomyl, thiram, acetochlor, and propiconazole). These replicate data, coupled with internal replicates designed within the blinded ToxCast chemical library, provided additional data to evaluate interindividual differences between hepatocyte preparations and their potential impact on chemical profiles.Cell morphology and integrity were evaluated using phase-contrast microscopy as an indicator of hepatocyte cell health (Tyson & Green, 1987). Cultures for each treatment group (i.e., media, vehicle [0.2% DMSO], positive control inducers [multiple concentrations], and the ToxCast chemicals [multiple concentrations]) were observed and cell morphology was assessed relative to vehicle control cultures at each harvest time point (0, 6, 24, or 48 h). […] Images were evaluated at the conclusion of the study to assess changes in cell integrity and account for the effects of chemical exposure on uncharacteristic changes in concentration-dependent gene expression profiles. The results from these determinations of apparent cytotoxicity were annotated (yes/no) alongside the corresponding qNPA data for reference.At the conclusion of each treatment period, hepatocyte cultures (96-well) were washed with 1 volume of HBSS, lysed by addition of 25 ul ArrayPlate lysis buffer (HTG, Tucson, AZ), and 70 ul/well of Denaturation Oil, denatured by incubation at 95C for 10 min, and frozen at approximately -70C until analysis by nuclease protection assay (qNPA) (Roberts et al., 2007). For qNPA analysis, cell lysates were thawed at 50C for approximately 30 min, qNPA probes were added, and samples were incubated at 95C for 10 min to begin the detection process by denaturing the target RNA, dissociating the duplexes and secondary structure hybridization. At the conclusion of the hybridization period, S1 nuclease reagent was added to each sample to digest all nonprotected nucleotides at 50C for 60-90 min. […]
In the case of `CCOP(=S)(OCC)SCn1c(=O)oc2cc(Cl)ccc21`, the compound was classed as inactive.

Turning to `CC(Oc1ccc(Cl)cc1Cl)C(=O)O` (stereo not given), the compound was called inactive. Regarding `CCCCNC(=O)OCC#CI`, the result was inactive. Turning to `O=C(O)c1nc(Cl)ccc1Cl`, the outcome was inactive.

Turning to `CN(C)C(=S)SSC(=S)N(C)C`, the compound was called inactive.

Turning to `CCCCNC(=O)n1c(NC(=O)OC)nc2ccccc21`, the compound was called inactive.

With `COC(=O)c1ccccc1C(=O)OC`, the compound was called inactive. The value for `CCOc1cc(Oc2ccc(C(F)(F)F)cc2Cl)ccc1[N+](=O)[O-]` was “inactive”; that for `COc1nc(C)nc(NC(=O)NS(=O)(=O)c2ccccc2CCC(F)(F)F)n1` was “inactive”; that for `CCOC(=O)C(Cl)Cc1cc(-n2nc(C)n(C(F)F)c2=O)c(F)cc1Cl` (stereo not given) was “inactive”. In the case of `COc1ccc(C(c2ccc(OC)cc2)C(Cl)(Cl)Cl)cc1` it was “inactive”; in that of `CCCCC(CC)COC(=O)c1ccccc1C(=O)OCC(CC)CCCC` (stereo not given), “inactive”.

For the compound `CCCN(CCC)c1c([N+](=O)[O-])cc(S(N)(=O)=O)cc1[N+](=O)[O-]`, the call was inactive.

As to `COP(=S)(OC)Oc1nc(Cl)c(Cl)cc1Cl`, the outcome was inactive. On to `N#Cc1nn(-c2c(Cl)cc(C(F)(F)F)cc2Cl)c(N)c1S(=O)C(F)(F)F` (stereo not given), for which the call was inactive. `COC(=O)N(OC)c1ccccc1COc1ccn(-c2ccc(Cl)cc2)n1`: the call was inactive. As for `C#CCOS(=O)OC1CCCCC1Oc1ccc(C(C)(C)C)cc1` (stereo not given), the outcome was inactive. As to `Cc1c(F)c(F)c(COC(=O)C2C(/C=C(\Cl)C(F)(F)F)C2(C)C)c(F)c1F` (stereo not given), the compound was classed as inactive. For the compound `CCc1nn(C)c(C(=O)NCc2ccc(C(C)(C)C)cc2)c1Cl`, the call was inactive.

Regarding `CNC(=S)S`, the compound was classed as inactive. For `COc1nc(C)nc(NC(=O)NS(=O)(=O)c2ccccc2Cl)n1`, the compound was called inactive. The value for `COC(=O)C=C(C)OP(=O)(OC)OC` was “inactive”. The value for `COP(N)(=O)SC` (stereo not given) was “inactive”; that for `Cc1ccc(-c2c(Cl)nc(C#N)n2S(=O)(=O)N(C)C)cc1` was “inactive”.

With `C=CCC1=C(C)[C@@H](OC(=O)[C@@H]2[C@@H](C=C(C)C)C2(C)C)CC1=O`, the call was inactive. The value for `Oc1ccccc1-c1ccccc1` was “inactive”; that for `N#Cc1cc(Br)c(O)c(Br)c1` was “inactive”; that for `COC(=O)C(C)Oc1ccc(Oc2ccc(Cl)cc2Cl)cc1` (stereo not given) was “inactive”. In the case of `CCCCOC(=O)c1ccccc1C(=O)OCCCC` it was “inactive”. Consider `CCOC(=O)CC(SP(=S)(OC)OC)C(=O)OCC` (stereo not given), for which the outcome was inactive. In the case of `OC(c1ccc(Cl)cc1)(c1cncnc1)c1ccccc1Cl` (stereo not given) it was “inactive”; in that of `CCON=C(CC)C1=C(O)CC(c2c(C)cc(C)cc2C)CC1=O` (stereo not given), “inactive”; in that of `CO/C=C(/C(=O)OC)c1ccccc1Oc1cc(Oc2ccccc2C#N)ncn1`, “inactive”. The value for `CC(C)(C)c1ccc(CSc2cnn(C(C)(C)C)c(=O)c2Cl)cc1` was “inactive”; that for `CS/C(C)=N/OC(=O)N(C)SN(C)C(=O)O/N=C(\C)SC` was “inactive”.
